This note sets out measurements from PubChem BioAssay AID1565 (Sanford-Burnham Center for Chemical Genomics, 2009).

Hit rate of the full screen: of about 290,000 compounds, about 3,200 (1.1%) were called active. The sample holds actives, similar compounds and a random draw of the others, so the mix is not that of the screen. A number with no mark means an inactive call. No stated cut-off is given here; in the data, active means inhibition above about 60%; inactive means the rest.

Chain of Phosphoethanolamine/phosphocholine phosphatase (Homo sapiens) (Q8TCT1 whole entry, looked up): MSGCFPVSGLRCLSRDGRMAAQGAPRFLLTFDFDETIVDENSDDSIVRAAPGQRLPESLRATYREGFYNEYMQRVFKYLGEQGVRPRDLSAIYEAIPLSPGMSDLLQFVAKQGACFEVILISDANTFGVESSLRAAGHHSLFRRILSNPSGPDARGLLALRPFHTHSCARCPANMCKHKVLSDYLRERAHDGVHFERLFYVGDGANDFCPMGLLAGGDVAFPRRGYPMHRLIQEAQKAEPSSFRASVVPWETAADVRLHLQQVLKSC

The test has as its target Phosphoethanolamine/phosphocholine phosphatase (Homo sapiens) (UniProt Q8TCT1). Briefly: PubChem AID 1565. The settings on record: recombinant PHOSPHO1, absorbance phosphatase assay; at 13.3 µM; hits give high values.
As usually defined, the inhibition is the change of the read-out against control, counted positive when it falls. Take `Cc1nc2ccccn2c1P(=S)(N1CCCCC1)N1CCCCC1`: the inhibition is 15.2%.
For `Cc1ccc(-c2nc3ccccc3c(=O)n2-c2ccc(Br)cn2)cc1` the value was 68.6% (active).
For `CC(C)(C)c1ccc(OC(=O)N2CCCCC2)cc1` the value was 27.4%.
For `O=c1[nH]c(CN2CC=C(c3ccccc3)CC2)nc2scc(-c3cccs3)c12`, the inhibition was 50.8%.
In the case of `COc1ccc(N2C(=O)/C(=C/c3ccco3)C(=O)NC2=S)cc1` it was -112%; in that of `O=C(O)c1ccccc1NC(=O)C1C2CCC(O2)C1C(=O)O` (stereo not given), 28.7%.
In the case of `COCc1cc(OC(=O)N(C)C)nc(-c2ccc(C)c(Cl)c2)n1` it was 20.3%; in that of `Cc1cccc(NC(=O)N2CC3CC(C2)c2cccc(=O)n2C3)c1` (stereo not given), 41.8%.
`COc1ccccc1N=C1SCCCN1C`: the inhibition is 85.5% (active).
In the case of `c1ccc(CCNC2CCCCCC2)cc1` it was 31.6%.
In the case of `O=c1c2ccccc2nc(/C=C/c2ccc(F)cc2)n1-c1ccccc1O` it was 38.1%; in that of `O=c1c2ccccc2nc(-c2ccco2)n1-c1ccc(Br)cn1`, -3.3%.
For `CC1=CC(=Cc2sc3ccccc3[n+]2C)C=C(C)O1` the value was 5.9%; for `CCN(CC)CCOC(=O)c1cc2cc(COC)ccc2o1`, 94.9% (active); for `Cc1ccc(-n2c(-c3ccc([N+](=O)[O-])cc3)nc3ccccc3c2=O)cc1`, -3.5%.
As for `COc1cccc(N2C(=O)NC(=O)/C(=C\c3ccc([N+](=O)[O-])s3)C2=O)c1`, the inhibition is -60.1%.
In the case of `Cc1cc(=O)oc2c(C)c(OCC(=O)N3CCN(Cc4ccc5c(c4)OCO5)CC3)ccc12` it was 27.9%.
As to `O=c1c2ccccc2nc(-c2ccccc2)n1-c1ccccn1`, the inhibition was 32.4%.
In the case of `COc1cccc(CN2CCCC(C(=O)c3ccccc3SC)C2)c1O` (stereo not given) it was 12.9%; in that of `COc1ccc(Br)cc1CNCCc1cccc(Cl)c1`, 13.9%.
As for `COC(=O)N(c1ccc(OC)cc1)P1(=S)OCCC(C)O1` (stereo not given), the inhibition was 65.4% (active).
For `COc1ccccc1N=Nc1c(O)[nH]c(=S)[nH]c1=O` the value was 11.7%.
`O=[N+]([O-])c1ccc(C2C3C(c4ccccc4)=NC4(CCCCC4)N32)cc1` (stereo not given): the inhibition is 64.6% (active).
For `C[N+]12CN3CN(CN(C3)C1)C2` the value was -34.4%.
In the case of `CCOC(=O)c1c(-c2ccccc2)oc2ccc(OC(=O)N(C)C)cc12` it was -3.7%.
